The source of these data is PubChem BioAssay AID651871 (Sanford-Burnham Center for Chemical Genomics, 2012).

The experiment has as its system HL-1. Kind of experiment: protection of cardiomyocytes from stress damage, SAR follow-up, cell-based, panel, H9c2 and HL-1, ATP luminescence, set 2 (AID 651871).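 Further: cells exposed to stressor for 2 h before ATP readout; reference of the scale not given here.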 The conditions noted are these: H9c2/HL-1 cardiomyocytes, H2O2 oxidative stress; with H2O2, run 1, at 79 µM (top of the series).

SMILES strings stand for the structures. Values joined by “and” are separate entries in the source; they are usually repeats but may differ in a detail not shown here. Equal values may be shown once.

Consider `COc1ccc2c(c1OC)C(=O)N1c3ccccc3C(=O)N(Cc3cccc(Cl)c3Cl)C21` (centres undefined), for which the activity (protection/inhibition) was -0.863% and -7.11% and 4.56%.

Turning to `COc1ccc2nc(-c3cc(OC)c(OC)c(OC)c3)cc(C(=O)NCC(=O)Nc3ccc(C(C)=O)cc3)c2c1`, the activity (protection/inhibition) is 41.2% and 24.9%.

As to `CCOC(=O)c1cccc(NC(=O)CNC(=O)c2cc(-c3cc(OC)c(OC)c(OC)c3)nc3ccccc23)c1`, the activity (protection/inhibition) was 56.7%.

As to `COc1cc(-c2cc(C(=O)Nc3cccc(C(=O)NCc4ccccc4)c3)c3ccccc3n2)cc(OC)c1OC`, the activity (protection/inhibition) came to 34.6%.
